In ChEMBL document CHEMBL3988442, “University of Dundee, Small-Polar-MMV Screening Library” (2021):
For part of these data: Measured potencies and affinities stand elsewhere.

What was measured:
Set-up in all cases: scale not given: direction of the effect not stated beside the values
[1] = biological target: Protein translocase subunit SecA (Escherichia coli (strain K12)) (UniProt P10408); experiment: Assay to Identify E. coli SecA ATPase Inhibitors; type: functional; conditions: 30 µM
[2] = biological target: T1, Ubiquitin-activating enzyme e1, putative (Leishmania donovani (strain BPK282A1)) (UniProt E9BSI1); experiment: Leishmania donovani Ubiquitin Activating Enzyme (LdE1); type: functional; conditions: 30 µM
T1 sequence (whole entry): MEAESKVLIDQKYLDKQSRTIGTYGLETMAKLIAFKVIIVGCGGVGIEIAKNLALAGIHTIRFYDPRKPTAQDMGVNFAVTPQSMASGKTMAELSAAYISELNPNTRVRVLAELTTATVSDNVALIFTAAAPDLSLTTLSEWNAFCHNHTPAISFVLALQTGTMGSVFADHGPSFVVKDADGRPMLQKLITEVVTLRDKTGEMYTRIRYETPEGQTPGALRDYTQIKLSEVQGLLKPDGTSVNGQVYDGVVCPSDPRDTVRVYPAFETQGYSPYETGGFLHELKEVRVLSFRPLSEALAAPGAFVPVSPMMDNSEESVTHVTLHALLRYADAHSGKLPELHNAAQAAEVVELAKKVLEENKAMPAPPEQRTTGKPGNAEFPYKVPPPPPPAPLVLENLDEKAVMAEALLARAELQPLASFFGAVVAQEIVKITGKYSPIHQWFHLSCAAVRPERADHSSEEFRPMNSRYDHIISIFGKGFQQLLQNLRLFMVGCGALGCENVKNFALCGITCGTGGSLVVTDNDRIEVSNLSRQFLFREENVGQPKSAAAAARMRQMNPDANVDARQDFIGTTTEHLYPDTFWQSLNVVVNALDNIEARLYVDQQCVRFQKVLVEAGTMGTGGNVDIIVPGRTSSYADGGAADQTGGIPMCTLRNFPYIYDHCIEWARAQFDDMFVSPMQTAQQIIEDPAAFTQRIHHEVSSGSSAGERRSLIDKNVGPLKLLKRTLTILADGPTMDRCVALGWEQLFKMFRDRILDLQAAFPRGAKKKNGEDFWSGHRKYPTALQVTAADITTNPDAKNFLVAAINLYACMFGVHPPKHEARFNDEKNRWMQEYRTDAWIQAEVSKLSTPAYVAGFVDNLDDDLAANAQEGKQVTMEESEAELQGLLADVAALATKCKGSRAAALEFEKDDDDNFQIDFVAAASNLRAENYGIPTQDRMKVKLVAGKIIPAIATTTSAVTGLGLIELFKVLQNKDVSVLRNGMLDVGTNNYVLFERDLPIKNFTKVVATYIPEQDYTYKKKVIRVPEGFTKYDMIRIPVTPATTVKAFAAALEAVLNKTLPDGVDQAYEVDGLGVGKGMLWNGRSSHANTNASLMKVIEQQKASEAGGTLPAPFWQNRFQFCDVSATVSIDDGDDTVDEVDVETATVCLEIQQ

[3] = biological target: AMP-activated protein kinase, AMPK (Homo sapiens) (UniProt P54646+O43741+P54619+Q9UGJ0+Q9Y478+Q13131+Q9UGI9); experiment: AMP-dependent Kinase enzyme assay. An in vitro enzyme assay that detects ADP turnover that is directly proportional to AMPK activity. This uses naive AMPK that is activated during the assay with MK-8722; type: functional; conditions: 30 µM
[4] = biological target: Sialic acid-binding Ig-like lectin 9 (Homo sapiens) (UniProt Q9Y336); experiment: Hs-Siglec9 ALPHAscreen SOP 20170721; conditions: 10 µM
Sialic acid-binding Ig-like lectin 9 (Homo sapiens), sequence (Q9Y336 whole entry): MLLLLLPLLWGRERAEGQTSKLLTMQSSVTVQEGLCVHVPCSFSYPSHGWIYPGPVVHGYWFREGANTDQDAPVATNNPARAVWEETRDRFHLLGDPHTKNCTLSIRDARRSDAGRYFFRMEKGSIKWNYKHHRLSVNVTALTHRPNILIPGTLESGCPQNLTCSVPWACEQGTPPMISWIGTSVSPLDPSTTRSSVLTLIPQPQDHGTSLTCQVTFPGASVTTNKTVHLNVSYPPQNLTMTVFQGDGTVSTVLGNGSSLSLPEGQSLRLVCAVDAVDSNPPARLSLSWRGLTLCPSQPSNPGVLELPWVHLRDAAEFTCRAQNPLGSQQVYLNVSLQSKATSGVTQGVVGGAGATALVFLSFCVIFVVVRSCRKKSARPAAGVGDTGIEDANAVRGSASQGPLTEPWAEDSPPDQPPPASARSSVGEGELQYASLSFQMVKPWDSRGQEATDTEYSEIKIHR

[5] = system: Trypanosoma cruzi; experiment: Trypanosoma cruzi phosphomannomutase and mannose-1-phosphate guanylyltransferase assay; type: functional; conditions: 10 µM
[6] = biological target: T2, Arginase-2, mitochondrial (Homo sapiens) (UniProt P78540); experiment: in vitro enzyme assay to detect the production of urea directly proportional to the activity of Arginase II; type: functional; conditions: 33.3 µM; also: in the data most compounds retested in dose-response had high values
T2 sequence (whole entry): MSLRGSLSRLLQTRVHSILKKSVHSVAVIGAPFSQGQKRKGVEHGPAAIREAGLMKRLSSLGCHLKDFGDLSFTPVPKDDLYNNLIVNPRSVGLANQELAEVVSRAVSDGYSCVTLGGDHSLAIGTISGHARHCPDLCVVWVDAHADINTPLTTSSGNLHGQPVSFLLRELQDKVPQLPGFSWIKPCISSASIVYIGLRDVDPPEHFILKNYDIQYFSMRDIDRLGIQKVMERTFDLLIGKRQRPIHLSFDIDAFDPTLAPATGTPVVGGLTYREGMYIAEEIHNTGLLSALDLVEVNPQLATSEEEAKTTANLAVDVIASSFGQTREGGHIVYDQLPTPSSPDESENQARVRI

[7] = biological target: T3, Proteasome subunit beta (Trypanosoma cruzi) (UniProt O96673); experiment: Trypanosoma cruzi proteasome chymotrypsin-like activity (TcProtChymo) assay.; also: in the data most compounds retested in dose-response had high values; type: functional; conditions: 9.37 µM
T3 sequence (whole entry): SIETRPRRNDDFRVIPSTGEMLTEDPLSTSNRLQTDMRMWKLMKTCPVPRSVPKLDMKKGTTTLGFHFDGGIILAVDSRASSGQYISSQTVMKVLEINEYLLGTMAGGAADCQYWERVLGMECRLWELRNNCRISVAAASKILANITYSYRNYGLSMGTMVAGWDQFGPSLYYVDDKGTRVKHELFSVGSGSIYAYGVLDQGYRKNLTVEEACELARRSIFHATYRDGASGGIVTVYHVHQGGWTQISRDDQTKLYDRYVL

[8] = species on record: Homo sapiens; experiment: To identify inhibition of the IFN signalling (Jak-Stat) pathway via expression of an eGFP reporter gene under the control of an IFN-stimulated response element (ISRE) containing MxA promoter.; type: functional; conditions: 30 µM
[9] = biological target: T4, Tyrosyl-tRNA synthetase, putative (Trypanosoma cruzi (strain CL Brener)) (UniProt Q4DSP6); experiment: Trypanosoma cruzi tyrosyl tRNA synthetase (TcYRS) _High Tyrosine SOP; type: functional; conditions: 30 µM; also: in the data most compounds retested in dose-response had high values
T4 sequence (whole entry): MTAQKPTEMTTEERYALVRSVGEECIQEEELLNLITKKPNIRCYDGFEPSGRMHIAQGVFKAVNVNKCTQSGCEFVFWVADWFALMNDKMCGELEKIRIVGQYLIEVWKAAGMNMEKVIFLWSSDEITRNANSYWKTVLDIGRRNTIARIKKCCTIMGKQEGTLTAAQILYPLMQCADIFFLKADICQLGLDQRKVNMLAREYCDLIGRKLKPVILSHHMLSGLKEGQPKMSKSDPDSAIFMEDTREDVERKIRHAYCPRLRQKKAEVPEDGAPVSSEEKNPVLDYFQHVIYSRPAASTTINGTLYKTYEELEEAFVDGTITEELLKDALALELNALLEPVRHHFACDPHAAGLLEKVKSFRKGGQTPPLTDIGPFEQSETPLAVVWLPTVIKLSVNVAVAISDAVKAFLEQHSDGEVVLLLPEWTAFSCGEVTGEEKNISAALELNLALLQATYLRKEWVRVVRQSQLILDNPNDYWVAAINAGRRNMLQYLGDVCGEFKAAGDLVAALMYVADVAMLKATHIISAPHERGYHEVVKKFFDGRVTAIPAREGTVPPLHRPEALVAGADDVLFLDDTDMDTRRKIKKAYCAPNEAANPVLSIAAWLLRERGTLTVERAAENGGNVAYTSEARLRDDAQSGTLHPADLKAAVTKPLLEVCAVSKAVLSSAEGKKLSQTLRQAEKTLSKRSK

[10] = biological target: T4, Tyrosyl-tRNA synthetase, putative (Trypanosoma cruzi (strain CL Brener)); experiment: Trypanosoma cruzi tyrosyl tRNA synthetase (TcYRS) SOP; type: functional; conditions: 30 µM
[11] = biological target: Chromo domain-containing protein 1 (Saccharomyces cerevisiae (strain ATCC 204508 / S288c) (Baker's yeast)) (UniProt P32657); experiment: ScCHD-1 Enzyme Inhibition Assay; type: functional; conditions: 30 µM; also: in the data most compounds retested in dose-response had high values
Chromo domain-containing protein 1 (Saccharomyces cerevisiae (strain ATCC 204508 / S288c) (Baker's yeast)), sequence (P32657 whole entry, the tested form may be a part): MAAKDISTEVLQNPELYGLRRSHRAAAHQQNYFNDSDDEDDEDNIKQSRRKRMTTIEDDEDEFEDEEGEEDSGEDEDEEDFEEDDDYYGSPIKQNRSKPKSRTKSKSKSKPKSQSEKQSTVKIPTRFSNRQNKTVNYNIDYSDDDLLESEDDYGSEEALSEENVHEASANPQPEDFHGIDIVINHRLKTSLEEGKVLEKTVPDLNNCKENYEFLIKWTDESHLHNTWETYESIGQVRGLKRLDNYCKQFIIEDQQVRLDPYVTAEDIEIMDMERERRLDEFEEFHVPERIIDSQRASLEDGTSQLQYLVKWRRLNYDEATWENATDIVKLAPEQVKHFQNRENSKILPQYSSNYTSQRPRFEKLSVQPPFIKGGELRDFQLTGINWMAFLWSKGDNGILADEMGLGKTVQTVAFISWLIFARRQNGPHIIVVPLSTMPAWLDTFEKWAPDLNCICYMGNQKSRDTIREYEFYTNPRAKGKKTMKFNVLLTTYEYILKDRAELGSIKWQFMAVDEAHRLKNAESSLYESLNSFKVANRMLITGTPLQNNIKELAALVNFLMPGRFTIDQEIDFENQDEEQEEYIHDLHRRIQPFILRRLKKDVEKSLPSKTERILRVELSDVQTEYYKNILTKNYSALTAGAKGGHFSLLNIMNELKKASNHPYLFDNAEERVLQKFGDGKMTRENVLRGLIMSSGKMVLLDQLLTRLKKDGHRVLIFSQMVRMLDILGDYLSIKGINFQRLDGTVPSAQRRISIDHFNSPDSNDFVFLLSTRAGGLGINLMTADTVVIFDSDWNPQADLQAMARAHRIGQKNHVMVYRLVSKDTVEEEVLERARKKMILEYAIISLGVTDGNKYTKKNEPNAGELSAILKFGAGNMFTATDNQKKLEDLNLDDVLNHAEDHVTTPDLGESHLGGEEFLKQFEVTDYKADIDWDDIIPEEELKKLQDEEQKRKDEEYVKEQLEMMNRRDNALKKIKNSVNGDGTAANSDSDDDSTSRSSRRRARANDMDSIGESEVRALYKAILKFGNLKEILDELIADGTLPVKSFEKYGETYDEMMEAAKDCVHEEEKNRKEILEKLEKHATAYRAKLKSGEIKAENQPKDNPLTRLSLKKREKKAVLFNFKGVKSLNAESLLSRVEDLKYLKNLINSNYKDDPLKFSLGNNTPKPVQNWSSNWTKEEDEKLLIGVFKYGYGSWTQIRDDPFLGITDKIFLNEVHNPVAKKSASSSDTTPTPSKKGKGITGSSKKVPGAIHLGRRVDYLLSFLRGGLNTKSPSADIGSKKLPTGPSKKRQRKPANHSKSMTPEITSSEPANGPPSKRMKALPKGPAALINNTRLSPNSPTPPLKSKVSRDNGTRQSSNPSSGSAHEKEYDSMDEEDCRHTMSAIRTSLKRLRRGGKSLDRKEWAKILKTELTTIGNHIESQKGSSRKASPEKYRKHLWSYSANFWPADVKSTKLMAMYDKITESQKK

Protein translocase subunit SecA (Escherichia coli (strain K12)), sequence (P10408 whole entry): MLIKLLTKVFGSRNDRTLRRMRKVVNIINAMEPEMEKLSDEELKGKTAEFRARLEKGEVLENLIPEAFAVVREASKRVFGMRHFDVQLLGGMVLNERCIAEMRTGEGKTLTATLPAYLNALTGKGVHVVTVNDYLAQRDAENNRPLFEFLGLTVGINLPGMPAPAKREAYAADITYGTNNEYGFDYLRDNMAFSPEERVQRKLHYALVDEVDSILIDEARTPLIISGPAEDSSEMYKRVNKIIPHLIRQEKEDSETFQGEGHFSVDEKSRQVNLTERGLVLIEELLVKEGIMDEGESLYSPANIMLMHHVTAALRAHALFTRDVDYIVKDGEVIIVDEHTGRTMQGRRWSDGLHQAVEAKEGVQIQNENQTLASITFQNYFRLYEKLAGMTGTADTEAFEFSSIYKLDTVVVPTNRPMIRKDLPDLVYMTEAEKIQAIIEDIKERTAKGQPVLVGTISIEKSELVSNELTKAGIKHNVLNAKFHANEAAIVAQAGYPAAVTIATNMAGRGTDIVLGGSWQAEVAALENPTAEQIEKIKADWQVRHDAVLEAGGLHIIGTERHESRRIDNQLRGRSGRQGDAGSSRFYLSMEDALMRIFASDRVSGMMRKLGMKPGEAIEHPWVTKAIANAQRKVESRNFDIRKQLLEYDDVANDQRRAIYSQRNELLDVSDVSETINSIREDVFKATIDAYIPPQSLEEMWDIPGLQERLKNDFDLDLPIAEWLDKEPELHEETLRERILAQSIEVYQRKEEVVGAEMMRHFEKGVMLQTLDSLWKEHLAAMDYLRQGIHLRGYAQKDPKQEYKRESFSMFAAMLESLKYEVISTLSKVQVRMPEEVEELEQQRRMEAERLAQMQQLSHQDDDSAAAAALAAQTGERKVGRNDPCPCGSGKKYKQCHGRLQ

SMILES	Percent Effect [1] [%]	Percent Effect [2] [%]	Percent Effect [3] [%]	Percent Effect [4] [%]	Percent Effect [5] [%]	Percent Effect [6] [%]	Percent Effect [7] [%]	Percent Effect [8] [%]	Percent Effect [9] [%]	Percent Effect [10] [%]	Percent Effect [11] [%]
Cc1cc(N(C)Cc2noc(C)n2)n2nc(C)c(C)c2n1	-2.12	9.72	-8.49	-4.19	-1.07	3.97	15.6	9.15	4.21	10.3	-4.2
COc1ccc(C2=C(C)C(N3CCc4ccccc43)=NS2(=O)=O)cc1	-1.62	20.8	-4.65	-5.53	1.08	3.23	12.7	9.51	-1.06	8.97	-11.2
Cc1ccc(CN(C)C(=O)CN2CCOC(Cn3cncn3)C2)o1 (stereo unspecified)	1.63	15.2	-6.86	-11.8	-7.46	9.89	13	16.3	5.42	11.4	-2.75
COc1ccccc1OCC(=O)NCC(O)(c1ccccc1)C1CC1 (stereo unspecified)	-4.08	13.7	-8.54	17	2.74	0.909	14	7.48	8.6	15	-5.98
COc1cc(C)ccc1OCCC(=O)N1CCCC1Cn1cccn1 (stereo unspecified)	-6.85	15.8	-7.6	14.4	3.64	-1.44	0.254	1.25	5.42	13.6	-6.6
CC(NC(=O)NCC1(c2ccc(F)cc2)CCC1)c1nncn1C (stereo unspecified)	-5.85	15.8	2.85	8.69	-3.83	0	2.62	7.23	6.4	23.5	2.89
Cc1nn(C)cc1C(=O)N1C[C@H]2CC[C@@H]1CN(S(=O)(=O)N(C)C)C2	-0.765	5.33	-1.08	4.66	-8.08	2.6	20.2	13.3	0.546	1.24	-6.02
CC(=O)Nc1nc(CN2CCCC2c2cnn(C)c2)cs1 (stereo unspecified)	-7.62	20.2	-9.48	17.6	9.54	-6.46	6.31	-5.41	7.39	21.5	-5.9
CCn1ccnc1CN(C)C1CCCN(CCc2ccccc2)C1 (stereo unspecified)	-7.05	0	0.137	4.16	-3.64	4.14	0.832	-8.38	5.38	3.7	2.42
CN(Cc1nnc(C2CC2)n1C)C1CCN(CCc2cccs2)C1 (stereo unspecified)	-0.668	5.48	-3.64	3.02	8.33	0	15.5	-8.16	2.08	6.17	-3.22
Cc1cc(C)nc(CCNC(=O)C(c2ccc(F)cc2)N(C)C)n1 (stereo unspecified)	6.75	11	8.61	2.2	-9.13	-31.9	3	48.8	1.04	6.17	-6.29
CC(c1ccco1)N(C)Cc1nc2c(cnn2C)c(=O)[nH]1 (stereo unspecified)	-2.49	24.3	-5.7	5.24	3.44	2.77	15.1	11.7	-8.91	28.1	-9.16
Cc1nc(C2CCN(C(=O)c3ccc(=O)n(C)c3)CC2)c2sccn12	-2.51	4.05	3.65	3.19	1.58	-3.02	10.4	3.58	3.23	6.49	-13.8
CC(NC(=O)NCC1(O)CCC1)c1ccc(OCC2CC2)c(F)c1 (stereo unspecified)	-6.25	10.5	0.839	9.9	1.85	-24.9	10.3	14	3.19	7.79	-3.31
Cc1nc(-c2ccsc2)ccc1C(=O)NCCC(=O)N1CCCC1	-5.91	13.2	-2.05	5.21	6.2	1.15	3.34	-2.2	-1.47	9.76	-11.3
COc1c(CNCc2ccc(C(=O)NC3CC3)cc2)c(C)nn1C	-3.12	8.86	-1.46	6.83	-3.18	2.8	11	9.67	1.04	12.7	-6.42
COc1cccc(CNCCc2cc(F)cc3c2OCOC3)c1	-2.14	1.39	-14.2	27	6.51	3.53	8.42	1.36	0	5.13	-4.8
CCc1nccc(CN2CCCC(c3nn(C)c(=O)n3CC)C2)n1 (stereo unspecified)	-3.27	8.11	-2.62	37.3	2.64	8.19	-1.63	2.84	4.3	13.6	-3.17
Cc1ccoc1C(=O)NCC(Cc1ccc(F)cc1)C(N)=O (stereo unspecified)	-1.94	18.2	4.14	0.338	3.62	4.42	15.3	-1.29	7.62	23.5	-14.3
CNC(=O)CC1CCN(Cc2nc(-c3cccc(Cl)c3)oc2C)CC1	-1.83	8.11	-6.08	19.1	4.05	0	20.2	4.01	5.82	9.76	-2.39
CCN(Cc1ccc2c(c1)OCO2)C(=O)NC(C)Cn1cccn1 (stereo unspecified)	-2.99	20.8	2.96	-4.68	-5.43	1.42	8.78	5.38	4.85	14.6	-8.47
